Screening data as filed in PubChem.
A selection: hits, their analogues and other compounds. The true share with any hit is near 2.1%.
aSyn 5UTR inh: MLPCN primary screen, SNCA 5' untranslated region; AID 1813, 2009; hit rate 0.82% among 300,000; inhibition, % (tested at 7.5 µM); alpha-synuclein 5'UTR reporter, inhibitor activity; in the data active = inhibition above about 60%; inconclusive = no clear call, values can overlap the other calls;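 also: H4 neuroglioblastoma cells stably carrying SNCA 5'UTR luciferase fusion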
PAX8 reporter: inhibitors of PAX8-driven TPO luciferase reporter, primary screen, RMG-I cells, single concentration; hit rate 1.2% among 360,000; AID 652154, 2013; SteadyGlo, 24 h; inhibition, % at 12.6 µM;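 active = mean replicate inhibition at least 60% with every replicate also reaching 60%; inconclusive = only one of the two criteria is met; inactive = mean below 60% and not all replicates reaching 60%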;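 also: luciferase light reporting Pax8 driven TPO promoter activity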
Shn3 inh set2: reduction of Shn3 3'UTR firefly luciferase signal, primary screen, Schnurri-3 inhibitor project, cell-based, Clone20 osteoblasts, set 2; Clone20 osteoblast Shn3 3'UTR firefly luciferase, 24 h; inhibition, % at 12.5 µM; hit rate 0.52% among 360,000;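 active = mean inhibition of at least 75% with every replicate also reaching 75%; inconclusive = mean inhibition at least 75% but some replicate below; inactive = mean inhibition below 75%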
TRPM1 prom inh: inhibitors of MITF-dependent TRPM1 promoter reporter, primary screen, cell-based, SK-MEL-5, single point, luciferase; hit rate 0.83% among 330,000; inhibition, % at 12.5 µM; SK-MEL-5 TRPM1 promoter luciferase, 24 h;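 active = mean inhibition across replicates of 60% or more, whatever share of single replicates reaches that level; inconclusive = some that reach 60%, reason not given; inactive = mean inhibition across replicates below 60%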
LMP1 NFkB inh: EBV LMP1-driven NF-kappaB luciferase reporter inhibitors, primary screen, cell-based, luminescence, single point; LMP1-induced NF-kappaB luciferase reporter cells; inhibition, % at 12.5 µM; hit rate 0.69% among 350,000; AID 504558, 2011; in the data active = inhibition above about 41%; inconclusive = no clear call, values can overlap the other calls
Of the large screens only hits and unclear results are named; the others gave an inactive call; ! = not active in a repeat.

CC(OC(=O)C1CC=CCC1C(N)=O)C(Cl)=C(Cl)Cl (configuration not stated)	none (no result: PAX8 reporter)
COc1ccc(-c2cc3c(=O)n(CC(=O)NCCCN4CCN(Cc5ccccc5)CC4)ncn3n2)cc1	LMP1 NFkB inh 50
COc1cccc(Nc2nnc(SCC(=O)N(CC(C)C)CC(C)C)s2)c1	none (no result: PAX8 reporter)
COc1ccc(OC)c(C2C(C(=O)c3ccco3)=C(O)C(=O)N2CC2CCCO2)c1 (configuration not stated)	none
COc1ccc(C2N(c3ccc(C)cc3)CCN2c2ccc(C)cc2)cc1O	none
C[C@H](CO)N1C[C@H](C)[C@H](CN(C)C(=O)[C@H](Cc2ccccc2)N(C)C)OCc2ccccc2-c2c(n(C)c3ccccc23)C1=O	PAX8 reporter 116 (no result: aSyn 5UTR inh, Shn3 inh set2, TRPM1 prom inh, LMP1 NFkB inh)
CCCc1nnc(NC(=O)c2nc(S(=O)(=O)Cc3ccc(C)cc3)ncc2Cl)s1	Shn3 inh set2 91.3, TRPM1 prom inh 69.2
C/C1=C\CCC2C(/C=C(\C)CC1)OC(=O)C2CN1CCCCC1 (configuration not stated)	PAX8 reporter 68.0
O=C(C[C@@H]1C/C=C/CC[C@H](Cc2ccc(F)cc2)C(=O)OC[C@@H](Cc2ccccc2)NC1=O)N[C@H](CO)Cc1ccccc1	PAX8 reporter 102.5, TRPM1 prom inh 90.8 (no result: aSyn 5UTR inh)
CC(C)(S)[C@@H](N)C(=O)O	LMP1 NFkB inh 55.0 (no result: aSyn 5UTR inh)
CN1CCN(C2Cc3cc(Cl)ccc3Sc3cc(F)ccc32)CC1 (configuration not stated)	aSyn 5UTR inh 100.8
COc1ccc(NS(=O)(=O)c2cc(-c3cnc(C4CC4)o3)ccc2C)cc1	aSyn 5UTR inh 82.0
CCNC(=O)N1c2ccc(OCC)cc2C(C)=CC1(C)C	none
C/C=C(\C)C(=O)OC1[C@H](OC(C)=O)C2(CO)C(CC1(C)C)C1=CCC3C4(C)CCC(O[C@@H]5O[C@H](C(=O)O)[C@@H](O[C@@H]6O[C@H](CO)[C@@H](O)[C@H](O)[C@H]6O)[C@H](O)[C@H]5O[C@H]5O[C@H](CO)[C@@H](O)[C@H](O)[C@H]5O)[C@](C)(CO)C4CCC3(C)[C@]1(C)C[C@H]2O (some centres not stated)	TRPM1 prom inh 97.5 (no result: aSyn 5UTR inh, PAX8 reporter)
O=[N+]([O-])c1ccc(O)c2ncccc12	aSyn 5UTR inh 72
COc1ccc(S(=O)(=O)Nc2ccc3c(c2)CC(=O)N([C@@H](C)CO)C[C@@H](C)[C@@H](CN(C)Cc2ccc(-c4ccccc4)cc2)O3)cc1	PAX8 reporter 85 (no result: aSyn 5UTR inh, Shn3 inh set2, TRPM1 prom inh, LMP1 NFkB inh)
CC(=O)N(C)C1=C(N2CCOCC2)C(=O)c2ccccc2C1=O	aSyn 5UTR inh 76.2, TRPM1 prom inh 88.6 (no result: PAX8 reporter)
Oc1ccc(N=Nc2ccc3c(c2)OCCO3)c2cccnc12	aSyn 5UTR inh 104, Shn3 inh set2 93, TRPM1 prom inh 65, LMP1 NFkB inh 60
O=[N+]([O-])c1nn(-c2ccccc2)n(O)c1=NC1CCN(Cc2ccccc2)CC1	aSyn 5UTR inh 76
O=C(Cc1ccccn1)NCC[C@@H]1CC[C@@H](NC(=O)Nc2ccc(C(F)(F)F)cc2)[C@@H](CO)O1	PAX8 reporter 68.7 (no result: aSyn 5UTR inh, Shn3 inh set2, TRPM1 prom inh, LMP1 NFkB inh)
CC(=O)OC(CC(=O)O)C[N+](C)(C)C (configuration not stated)	aSyn 5UTR inh 68
CC12CCC(=O)C=C1CCC1C2CCC2(C)C(c3csc(N)n3)CCC12 (configuration not stated)	none (no result: aSyn 5UTR inh)
CNC(=O)c1sc(-c2cccs2)nc1C	none
Cc1cccc(NS(=O)(=O)c2ccc(-c3cnc(C4CC4)o3)cc2)c1C	aSyn 5UTR inh 99.7, PAX8 reporter 74.9
Cc1cc(C(=O)COC(=O)c2ccco2)c(C)n1Cc1ccco1	none
N#C/C(=C\c1ccccc1C(F)(F)F)C(=O)Nc1ccccc1	none
Cc1ccc(Cl)cc1NC1=C/C(=N\S(=O)(=O)c2cccs2)c2ccccc2C1=O	PAX8 reporter 104.3, Shn3 inh set2 96.6, TRPM1 prom inh 89.5, LMP1 NFkB inh 59.5!
COc1ccc(S(=O)(=O)Nc2ccc(C(F)(F)F)cc2)cc1OC	none
Cc1cccc(C)c1OCC(=O)Nc1ccncc1	none
CCOc1ccc(NC(=O)c2cnsn2)cc1	LMP1 NFkB inh 55.8 (no result: aSyn 5UTR inh, PAX8 reporter)
C[N+](C)(C)C[C@H](O)CC(=O)O	none
COc1ccc(S(=O)(=O)Nc2ccc3c(c2)C(=O)N([C@H](C)CO)C[C@H](C)[C@H](CN(C)S(=O)(=O)c2ccc(C)cc2)OCCCC[C@H](C)O3)cc1	PAX8 reporter 72 (no result: aSyn 5UTR inh, Shn3 inh set2, TRPM1 prom inh, LMP1 NFkB inh)
CCCNC(=O)N(C)C[C@H]1Oc2ncc(C#CCc3ccccc3)cc2C(=O)N([C@@H](C)CO)C[C@@H]1C	none (no result: aSyn 5UTR inh, Shn3 inh set2, TRPM1 prom inh, LMP1 NFkB inh)
CC(=NNc1ccc2ccccc2n1)c1ccccc1O	none (no result: aSyn 5UTR inh, TRPM1 prom inh)
COc1ccc(-c2nnc(NC(=O)c3ccc(S(=O)(=O)N4CCc5ccccc5C4)cc3)o2)cc1	aSyn 5UTR inh 73.2 (no result: PAX8 reporter)
Cc1ccc2nc(NC(=O)c3ccco3)sc2c1	aSyn 5UTR inh 85, LMP1 NFkB inh 53 (no result: PAX8 reporter)
C[C@H](CO)N1C[C@H](C)[C@H](CN(C)C(=O)Nc2ccccc2C(F)(F)F)OCc2cnnn2CCCC1=O	none (no result: aSyn 5UTR inh, Shn3 inh set2, TRPM1 prom inh, LMP1 NFkB inh)
CCCCCC(=O)N/N=C(\C)c1ccccn1	aSyn 5UTR inh 66.6 (no result: PAX8 reporter)
Cc1nn(C)c(C)c1/C=C(/C(=O)C(C)(C)C)n1cncn1	aSyn 5UTR inh 88.9
Cc1ccc(Cl)c2c1NC(=O)C2(O)CC(=O)c1ccccc1O (configuration not stated)	none
COc1ccc(S(=O)(=O)Nc2ccc3c(c2)C(=O)N([C@@H](C)CO)C[C@@H](C)[C@@H](CN(C)C(=O)Nc2ccc(C(F)(F)F)cc2)OCCCC[C@H](C)O3)cc1	none (no result: aSyn 5UTR inh, Shn3 inh set2, TRPM1 prom inh, LMP1 NFkB inh)
Cc1ccc(-c2ccc3c(c2)O[C@H](CN(C)C(=O)Nc2ccccc2)[C@H](C)CN([C@@H](C)CO)S3(=O)=O)cc1	none (no result: aSyn 5UTR inh, Shn3 inh set2, TRPM1 prom inh, LMP1 NFkB inh)
Cn1c(=O)c2c(SCC(=O)NCc3ccco3)nc(CC(C)(C)C)nc2n(C)c1=O	none (no result: TRPM1 prom inh)
CCOC(=O)Nc1ccc2c(c1)C(=NO)c1ccccc1-2	Shn3 inh set2 92.1 (no result: aSyn 5UTR inh)
CC1CCC2C(=O)N(c3ccc(Cc4ccncc4)cc3)C(=O)C2C1 (configuration not stated)	Shn3 inh set2 86.7
O=C(Nc1cccc(O)c1)c1cc(-c2ccc3c(c2)OCO3)on1	aSyn 5UTR inh 69.3
C[C@H](CO)N1C[C@H](C)[C@H](CN(C)Cc2ccc3c(c2)OCO3)OCc2ccccc2-c2ccccc2C1=O	none (no result: aSyn 5UTR inh, Shn3 inh set2, TRPM1 prom inh, LMP1 NFkB inh)
COC(=O)c1nn(-c2ccc3c(c2)CCN3C(C)=O)cc1O	aSyn 5UTR inh 90.6, TRPM1 prom inh 72.2, LMP1 NFkB inh 55.2 (no result: PAX8 reporter)
C[C@@H]1CN([C@@H](C)CO)C(=O)Cc2cc(NC(=O)CCCCCC(=O)Nc3ccccc3N)ccc2O[C@@H]1CN(C)C	none (no result: aSyn 5UTR inh, Shn3 inh set2, TRPM1 prom inh, LMP1 NFkB inh)
CCOC(=O)N/N=C(C)/C=C/c1ccccc1	none
O=[N+]([O-])c1cc(CN2CCN(c3ccccc3)CC2)c(O)c2ncccc12	aSyn 5UTR inh 82.0, Shn3 inh set2 89.8, TRPM1 prom inh 75.3, LMP1 NFkB inh 79.8
Cn1ccc2c(N(Cc3ccccc3)Cc3ccccc3)cc3c(c21)C1CCC3C1 (configuration not stated)	none (no result: aSyn 5UTR inh, TRPM1 prom inh, LMP1 NFkB inh)
